# An excerpt weighted towards active compounds, which were near 7.5% of everything screened.
# Luc counter = counter-screen: inhibitors of Kinase-Glo firefly luciferase; Kinase-Glo luciferase, ATP luminescence, 8 min; Potency, µM (doses to about 38.3 µM), without a hit: at the highest dose activity change, negative = inhibition, hits mostly inhibitors; hit rate 0.28% among 200,000; AID 1379; further: on the % scale 0 is the no-effect control and ±100 the full control effect; nearly all actives have a fitted effect of over 60% in size
#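 Kinase-Glo luciferase light output from ATP and luciferin was measured with 10 uM ATP, within the enzyme's linear range. Buffer: 50 mM imidazole pH 7.2, 50 mM KCl, 7 mM MgCl2, 0.01% Tween 20, 0.05% BSA; luminescence read after 8 min at ambient temperature.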
# SMN2 splice up = enhancers of SMN2 splice variant expression | HEK293 SMN2-luciferase splicing reporter, luminescence, 30-36 h | Potency, µM (titrated, usually from 46.1 µM), inactives show at the highest dose activity change, positive = activation, actives largely listed as activators | hit rate 2.8% among 210,000; further: % of control where 0% means no effect; nearly all actives have a fitted effect of over 55% in size
#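 HEK293 cells carry an SMN2 […]–luciferase reporter in which exon 7 inclusion puts luciferase in frame. Cells were plated 10-12 h before compound addition, then incubated 30-36 h at 37C. ONE-Glo luminescence was read; sodium butyrate at 4.5 mM final served as control.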
# NPC1 prom act = activators of NPC1 promoter. hit rate 2.4% among 320,000. Potency, µM (series often up to 9.22 µM), without a hit: at the highest dose activation, usual class: activators. Huh7 NPC1 promoter luciferase reporter, 24 h. AID 485313; further: % of control where 0% means no effect; nearly all actives have a fitted effect of over 60% in size
#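 Quantitative HTS used a cell-based reporter: Huh7 cells stably bearing the NPC1 promoter upstream of luciferase were treated with compounds for 24 h, and promoter activation was read as luminescence.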
# Rab9 promoter act = activators of Rab9 promoter; Huh7 Rab9 promoter-luciferase reporter, luminescence, 24 h; Potency, µM (doses to about 9.22 µM), for inactives: at the top dose activation, negative = inhibition, hits mostly activators; hit rate 2.8% among 320,000; further: % of control where 0% means no effect; nearly all actives have a fitted effect of over 60% in size
#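 Quantitative HTS format; Huh7 Rab9-luciferase reporter cells (1500/well) receive compound 2 h post-plating, incubate 24 h at 37 °C, then get luciferase reagent for 10 min before luminescence reading.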
# ELG1 genotoxic = genotoxicity induction in ELG1-luciferase HEK293T cells; hit rate 1.3% among 330,000; HEK293T ELG1-luciferase reporter, luminescence, 16 h; Potency, µM (doses to about 46 µM), inactives show at the top dose activity change, positive = activation, actives largely listed as activators; further: % of control where 0% means no effect; nearly all actives have a fitted effect of over 60% in size
#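 Cells (2,000/well) expressing the ELG1-luciferase fusion are dosed by pin tool and kept 16 hr at 37 °C, 5% CO2. Signal comes from ONE-Glo luciferase reagent after 30 min at room temperature.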
# FLuc counter = counter-screen for miR-21 project: firefly luciferase inhibitors or activators. purified FLuc, Km substrates, luminescence inhibition. Potency, µM (highest dose often 57.5 µM), for inactives: at the top dose activity change, negative = inhibition, actives largely listed as inhibitors. hit rate 6.9% among 360,000;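 further: plate controls were vehicle for no effect and reference inhibitor for full effect; nearly all actives have a fitted effect of over 55% in size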
# Target sequence (P08659 whole entry, looked up): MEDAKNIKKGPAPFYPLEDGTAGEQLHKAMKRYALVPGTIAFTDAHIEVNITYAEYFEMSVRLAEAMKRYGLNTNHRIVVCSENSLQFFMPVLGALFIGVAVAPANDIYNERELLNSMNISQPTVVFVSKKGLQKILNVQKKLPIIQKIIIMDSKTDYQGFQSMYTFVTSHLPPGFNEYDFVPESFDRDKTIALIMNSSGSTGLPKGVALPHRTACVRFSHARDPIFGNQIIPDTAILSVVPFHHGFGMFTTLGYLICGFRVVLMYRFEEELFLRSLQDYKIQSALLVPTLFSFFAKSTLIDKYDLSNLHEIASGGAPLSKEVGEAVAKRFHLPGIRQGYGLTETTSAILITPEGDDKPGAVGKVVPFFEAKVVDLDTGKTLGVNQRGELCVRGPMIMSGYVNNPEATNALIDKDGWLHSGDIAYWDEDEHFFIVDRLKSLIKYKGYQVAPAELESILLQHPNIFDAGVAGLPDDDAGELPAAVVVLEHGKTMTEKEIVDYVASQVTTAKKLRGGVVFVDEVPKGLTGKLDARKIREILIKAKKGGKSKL
#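 Purified P. pyralis luciferase (10nM final) with 10uM D-luciferin and 10uM ATP (Km levels) in 50mM Tris acetate pH 7.5, 10mM Mg acetate, 0.01% Tween-20, 0.05% BSA; qHTS 6-point titration, ~60 µM downward; luminescence read.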
# Active calls of the source: *; ? = inconclusive; . = no result shown; [ ] = dose if it differs, or a comment. The call rests on the fitted dose curve; in most records, active means well fitted curve in the direction sought with a large enough effect; inconclusive means small, poorly fitted or top-dose-only effect, or another doubt; inactive means no such curve, though single readings can be large; an effect the other way counts as inactive or inconclusive. Potency means the concentration at half of the fitted maximal effect.
SMILES,Luc counter,SMN2 splice up,NPC1 prom act,Rab9 promoter act,ELG1 genotoxic,FLuc counter
CCC(C)c1ccccc1NC(=O)C(C)OC(=O)CN1C(=O)NC(C)(C)C1=O (stereo not drawn),.,.,-2%,-1%,1%,0%
Brc1ccc(N=Nc2ccc3ccccc3n2)cc1,.,.,?,?,?,0.021µM*
COC(=O)N/N=C/c1cc(N=Nc2ccccc2Cl)ccc1O,.,.,?,?,5%,6µM*
O=C(Nc1ccccc1C(F)(F)F)c1cc(-c2ccccc2O)on1,0%,?,?,4µM*,17%,-21%
CN(C)c1ccc(-c2nn3c(-c4cccnc4)nnc3s2)cc1,-7%,-15%,-4%,0%,?,-7%
O=C1CN(c2ccccc2)C(=S)N1C(=O)c1ccccc1,.,.,?,4µM*,?,24µM*
COc1ccc(Cl)c2c1[nH]c1nc(SCc3ccccn3)nnc12,12%,6.3µM*,2.8µM*,1.8µM*,21µM*,6µM*
Cc1ccc(-n2nc3ccc(N)cc3n2)cc1Cl,.,.,?,?,?,0.67µM*
Cc1ccc(-c2cc(C(=O)O)c3cc(Br)ccc3n2)o1,-2%,19%,5%,4%,-4%,11µM*
CC1(C)Cc2nc3sc4c(=O)n(Cc5ccccc5)cnc4c3cc2CS1,3%,-40%,-1%,14%,2%,-7%
CN(c1ccccc1)S(=O)(=O)c1cccc(C(=O)OCC(=O)Nc2ccc(C(N)=O)cc2)c1,.,.,.,.,-2%,.
CCOC(=O)CCCC(=O)N1CCOCCOCCOCC1,.,.,13%,-5%,-1%,0%
COc1cccc(C(=O)Nc2cccc(-c3ccc(N4CCOCC4)nn3)c2)c1OC,.,.,3.5µM*,1.1µM*,1%,0.38µM*
CC(C)NC[C@@H](O)COc1ccccc1-n1cccc1,-4%,.,.,.,.,.
COc1ccccc1C(=O)Nc1ccc(C(=O)/C=C/c2cccs2)cc1,-1%,-15%,-2%,-9%,1%,-19%
CCN(CC)C(=O)COc1ccc2c(-c3ccccc3)cc(=O)oc2c1,.,.,-5%,-3%,0%,-7%
COC(=O)c1ccc(NC(=O)CNc2ccccc2)cc1,1%,.,27%,?,?,24µM*
COC(=O)c1ccc(OCCOc2ccccc2)cc1,-2%,-5%,15%,?,?,15µM*
Cn1c(=O)n(C)c2cc(C(N)=O)ccc21,-3%,22µM*,-2%,1%,9%,8%[2.3 µM]
CCOc1ccccc1N1CC(c2nc3ccccc3n2CCCOc2ccccc2)CC1=O (stereo not drawn),.,9%,.,.,.,?
Cc1ccc(C(=O)Nc2ncc(C)s2)s1,.,.,0.45µM*,?,?,0.85µM*
CC(C)CC(=O)NCC(c1ccc2c(c1)OCO2)N1CCN(c2ccccc2F)CC1 (stereo not drawn),.,.,.,.,.,2%
C=CCn1c(C)cc(C(=O)Cn2nc(C(=O)O)c3ccccc3c2=O)c1C,-2%,11µM*,?,?,?,0.48µM*
O=C(CS(=O)(=O)c1ccccc1)c1cc2cc(F)ccc2oc1=O,.,.,12%,-1%,3%,1.9µM*
COc1ccc(NC(=O)c2oc3ccccc3c2NC(=O)C23CC4CC(CC(C4)C2)C3)c(OC)c1,.,-3%,.,.,.,-3%
SMILES,Luc counter,SMN2 splice up,NPC1 prom act,Rab9 promoter act,ELG1 genotoxic,FLuc counter
Cc1ccc(/C=N/n2c(C)nc3ccccc3c2=O)s1,3%,?,?,3.5µM*,14%,?
CN(C)c1ccc(N/C=C/C(=O)C(C)(C)C)cc1,16%,-27%,4%,28%,?,5.4µM*
Cc1ccc(C)c(C(=O)Nc2nc3ccccc3[nH]2)c1,.,.,27%,27%,-6%,-5%
COc1ccc(Cl)cc1C(=O)O/N=C(\N)c1ccccn1,.,.,4µM*,13%,?,?
O=C(COCc1cc(-c2cccs2)on1)N1CCN(c2ccccc2)CC1,.,.,.,.,.,-12%
O=C(O)c1ccccc1C(=O)Nc1ccccn1,2%,-5%,-8%,5%,6%,3%
COc1cc(C2NC(=O)NC(C)=C2C(=O)OC2CCCC(C)C2)cc(Br)c1O (stereo not drawn),.,.,-2%,-2%,3%,0%
O=C(O)c1ccccc1-c1noc(-c2ccccc2F)n1,.,.,3.5µM*,2µM*,.,9.5µM*
Cc1cc(N2CCOCC2)nc2ccc(Cc3ccc4nc(N5CCOCC5)cc(C)c4c3)cc12,-4%[7.66 µM],-12%[9.22 µM],.,.,.,.
Cc1ccc2oc(-c3ccc(Cl)c(NC(=O)c4cc5ccccc5o4)c3)nc2c1,.,6%,.,.,.,12µM*
CSc1cccc(-c2nnc(NC(=O)c3cccc(N4C(=O)CCC4=O)c3)o2)c1,.,.,0%,-3%,-10%,27µM*
O=C(Nc1nnc(SCc2ccccn2)s1)C1CC(=O)N(c2ccc(F)cc2)C1 (stereo not drawn),.,.,-1%,1%,-1%,-1%
COc1ccccc1C(=O)NNC(=O)c1csc(N2CCOCC2)n1,.,.,7%,-2%,-7%,9.5µM*
Fc1ccc(-c2cnn3c(-c4ccncc4)ccnc23)cc1,-5%,4.5µM*,0.35µM*,0.4µM*,7%,1.2µM*
COC(=O)c1scc(-c2ccc(C)cc2)c1S(=O)(=O)N1CCN(c2ccccc2F)CC1,.,.,.,.,.,-14%
CC(=O)Nc1ccc2nc(-c3ccco3)[nH]c2c1,-21%,?,23%,?,16%,17µM*
CC(C)(C)Nc1ncnc2c1cnn2-c1ccccc1,-1%,2µM*,0.35µM*,0.4µM*,1µM*,1.5µM*
O=C(OCc1ccccc1)[C@@H]1COC(c2ccc(Br)cc2)=N1,2%[39.9 µM],.,.,.,.,.
O=C(O)c1ccccc1SCc1csc(-c2ccccc2)n1,.,.,24%,?,?,?
